# Activity calls are given as the source filed them. Cut-off read from the data, not from the text of the source: active = fold change permeability below about 0.7 or above about 1.3; inactive = in between.
# Assay: compounds altering in vitro BBB leakiness – cell-based, FITC-avidin fluorescence, HTS, primary screen (AID 1963498); note: test concentration not given here
# Settings: brain endothelial barrier, actives lie on both sides
row,Structure (SMILES),fold change permeability
1,Oc1ccc2c(c1)CC[C@H](c1ccccc1)[C@@H]2c1ccc(OCCN2CCCC2)cc1,1.3 (active)
2,CC(=O)NNC(=O)N1Cc2ccccc2Oc2ccc(Cl)cc21,0.7 (active)
3,CSc1ccc2c(c1)C(N1CCN(C)CC1)Cc1ccccc1S2 (stereo not given),0.9 (inactive)
4,O=C(NCCN1CCOCC1)c1ccc(Cl)cc1,0.8 (inactive)
5,O=C1c2ccccc2C(=O)c2c(NCCc3ccc(O)cc3)ccc(NCCc3ccc(O)cc3)c21,1.1 (inactive)
6,Nc1nc2c(c(=O)[nH]1)C[C@@H](CCc1ccc(C(=O)N[C@@H](CCC(=O)O)C(=O)O)cc1)CN2,0.9 (inactive)
7,CN(C)C(=O)/N=N/C(=O)N(C)C,1 (inactive)
8,O=[N+]([O-])c1ccc2c(c1)S(=O)(=O)C=C2,2.1 (active)
9,CN1CCN2c3ccccc3Cc3ccccc3C2C1 (stereo not given),1.1 (inactive)
10,CN1CCN(C2=Nc3ccccc3Cc3ccccc32)CC1,1.2 (inactive)
11,CCCCCN=C(N)N/N=C/c1c[nH]c2ccc(OC)cc12,0.9 (inactive)
12,Cc1scc2c1N(C(=O)CN1CCN(C)CC1)c1ccccc1NC2=O,0.8 (inactive)
13,O=C(O)Cn1c(C(=O)Nc2nc(-c3ccccc3Cl)cs2)cc2ccccc21,1.3 (active)
14,CC(=O)Nc1ccc(C(=O)Nc2ccc(F)cc2N)cc1,0.8 (inactive)
15,C[C@H](CSC(=O)c1ccccc1)C(=O)N1C[C@@H](Sc2ccccc2)C[C@H]1C(=O)O,1 (inactive)
16,COc1ccc(-n2c(SCc3nc(-c4ccc(C)cc4)no3)nnc2-c2ccncc2)cc1,0.8 (inactive)
17,N=C(N)N1CCc2ccccc2C1,1.3 (active)
18,Nc1ncnc2c1ncn2C1CCCO1 (stereo not given),1 (inactive)
19,CC1CNCCN1S(=O)(=O)c1cccc2cnccc12 (stereo not given),1.1 (inactive)
20,CCN1CCC[C@H]1CNC(=O)c1cc(S(N)(=O)=O)ccc1OC,0.7 (active)

row,Structure (SMILES),fold change permeability
1,CCN(CC)Cc1ccc(C(=O)N(CCc2ccccc2OC)[C@@H]2CCNC2)cc1,0.9 (inactive)
2,CN1CCN(C2Cc3ccccc3Sc3ccc(Cl)cc32)CC1 (stereo not given),1.2 (inactive)
3,CNCC(O)c1ccc(O)c(O)c1 (stereo not given),0.8 (inactive)
4,O=C(Nc1ccc(Oc2ccc(Cl)cn2)c(Cl)c1)c1ccccn1,1.5 (active)
5,O=S(=O)(c1cccc2c(Cl)cccc12)N1CCCNCC1,1.1 (inactive)
6,CCCNC(=O)Nc1ccc(Oc2ncnc3cc(OC)c(OC)cc23)cc1Cl,1.1 (inactive)
7,CCOc1cc(C(=O)Nc2ccc(Cl)c(-c3nc4ccccc4[nH]3)c2)cc(OCC)c1OCC,1.7 (active)
8,COc1cccc2c(NCc3ccccc3)nc(-n3c(N)nc4ccccc43)nc12,0.9 (inactive)
9,c1ccc2c(CC3=NCCN3)cccc2c1,0.9 (inactive)
10,Cn1cnc([N+](=O)[O-])c1Sc1ncnc2nc[nH]c12,1.1 (inactive)
11,O=C(OC12CC3CC(CC(C3)C1)C2)c1ccc(NCc2cc(O)ccc2O)cc1,1 (inactive)
12,C[C@]12CC[C@@H]3c4ccc(O)cc4C[C@@H](CCCCCCCCCS(=O)CCCC(F)(F)C(F)(F)F)[C@H]3[C@@H]1CC[C@@H]2O (stereo not given in full),1 (inactive)
13,CC(C)=CCc1cc2c(cc1O)oc(=O)c1c3ccc(O)cc3oc21,1.4 (active)
14,O=C(S)S,1.4 (active)
15,O=C1S/C(=C\c2ccc(OCc3ccc(B(O)O)cc3)cc2)C(=O)N1Cc1ccc(F)cc1,1.2 (inactive)
16,Cc1ccc(CNCC2(F)CCN(C(=O)c3ccc(F)c(Cl)c3)CC2)nc1,1.3 (active)
17,CC(C)Cc1ccc([C@H](C)C(=O)O)cc1,2.3 (active)
18,CC(C)C[C@H](NC(=O)[C@H]1O[C@@H]1C(=O)O)C(=O)NCCCCN=C(N)N,1.3 (active)
19,Nn1nnc2ccccc21,0.9 (inactive)
20,O=C(CCCCCN1CCN(c2ccccc2-c2ccccc2)CC1)NC1CCCc2ccccc21 (stereo not given),1.1 (inactive)

# — PubChem BioAssay
